Bioassay records from PubChem.
An excerpt weighted towards active compounds, which were near 1.7% of everything screened.
miR-21 reporter = qHTS Assay for Modulators of miRNAs and/orActivators of miR-21. HeLa miR-21 FLuc reporter, luciferase, 48 h. Potency, µM (series often up to 38.3 µM), for inactives: at the highest dose activity change, positive = activation, hits mostly activators. 340,000 tested, under 10 active. AID 2288, 2010;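 further: % of control where 0% means no effect; miR-21 action dims this reporter so a rising signal means less miR-21 action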
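HeLa cells stably expressing CMV-driven firefly luciferase with a downstream miR-21 binding sequence, endogenously expressing miR-21, were treated with titrations (up to about 40uM final) for 48 hours at 37 degree Celsius. Luciferase luminescence was read after lysis.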
GLP1R inv ag = qHTS of GLP-1 Receptor Inverse Agonists (Inhibition Mode); HEK293 GLP-1R CRE-luciferase, luminescence, 24 h; GLP-1R form is constitutively active; Potency, µM (highest dose often 38.3 µM), for the others: at the highest dose activity change, negative = inhibition, hits mostly inhibitors; 410,000 compounds, 1.6% hits; AID 624417, 2012; further: potency means the concentration at half of the fitted maximal effect; on the % scale 0 is the no-effect control and ±100 the full control effect; nearly all actives have a fitted effect of over 55% in size
Target sequence (P43220 whole entry, looked up): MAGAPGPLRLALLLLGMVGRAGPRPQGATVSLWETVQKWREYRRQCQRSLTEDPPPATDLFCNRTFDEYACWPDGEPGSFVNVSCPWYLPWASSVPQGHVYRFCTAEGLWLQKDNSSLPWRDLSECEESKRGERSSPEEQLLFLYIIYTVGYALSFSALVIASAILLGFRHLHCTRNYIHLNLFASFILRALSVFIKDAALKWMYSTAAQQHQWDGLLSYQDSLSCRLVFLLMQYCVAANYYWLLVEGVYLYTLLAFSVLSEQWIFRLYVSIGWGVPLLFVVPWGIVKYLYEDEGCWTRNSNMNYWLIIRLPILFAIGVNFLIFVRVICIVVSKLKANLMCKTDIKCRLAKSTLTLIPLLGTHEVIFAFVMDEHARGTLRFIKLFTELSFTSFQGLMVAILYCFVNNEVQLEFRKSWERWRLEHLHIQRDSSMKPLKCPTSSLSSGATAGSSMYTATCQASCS
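Luminescence readout: a drop in cAMP-driven luciferase signal flags inverse agonism at a constitutively active GLP-1R stably expressed in HEK293. Compound exposure lasted 24 hr at 37 deg C, 5% CO2.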
PTHR1 agonist = qHTS for PTHR1 Agonists: Primary Screen; HEK293 GP2 PTHR1 cells, GloSensor cAMP luminescence, 1 h; Potency, µM (top dose mostly 115 µM), for the others: at the top dose activation, usual class: activators; 410,000 compounds, 0.075% hits; further: potency means the concentration at half of the fitted maximal effect; nearly all actives have a fitted effect of over 55% in size
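HEK-293-derived GP2 cells expressing PTHR1 and a GloSensor cAMP reporter, 3,000/well, plated overnight, given luciferin plus IBMX (each 0.5 mM as added) for 1 h at 37 °C, then compound for 1 h at 37 °C. Luminescence was read after 15 min at room temperature.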
HEK293 tox = qHTS of GLP-1 Receptor Inverse Agonists: Cytotox Screen; HEK293 cAMP-luciferase reporter cells, luminescence, 24 h; Potency, µM (top dose mostly 38.3 µM), inactives show at the top dose activity change, negative = inhibition, actives largely listed as inhibitors; 410,000 compounds, 0.13% hits;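 further: loss of luciferase light is scored as toxicity; potency means the concentration at half of the fitted maximal effect; on the % scale 0 is the no-effect control and ±100 the full control effect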
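MLSMR compounds, 24 hr on cells at 37 deg C/5% CO2; luminescence after luciferase reagent (12 min RT). Inhibition counted as the undesired cytotoxic outcome.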
GLP-1R agonist = qHTS of GLP-1 Receptor Agonists; HEK293 GLP-1R CRE-luciferase, luminescence, 4-6 h; cells express a hypersensitive GLP-1R form; Potency, µM (highest dose often 45.6 µM), inactives show at the highest dose activation, usual class: activators; 380,000 compounds, 0.007% hits; AID 624172, 2012; further: potency means the concentration at half of the fitted maximal effect; % of control where 0% means no effect
Pin1 inh = qHTS Assay to Find Inhibitors of Pin1; Pin1 FP peptide displacement, HiFluor488, 10 min; Potency, µM (highest dose often 115 µM), without a hit: top-dose activity, negative = inhibition, most hits filed as inhibitors; 390,000 compounds, 0.009% hits; AID 504891, 2011; Peptidyl-prolyl cis-trans isomerase NIMA-interacting 1 (Homo sapiens), Q13526; active means well fitted inhibition curve with a large enough effect in the polarisation, with a control signal flat, not every such curve was filed as active; inconclusive means small, poorly fitted or top-dose-only effect, or effect the other way, or a change in a side signal; inactive means no such curve, though single readings can be large or run the other way; the % refers to the polarisation; further: potency means the concentration at half of the fitted maximal effect; on the % scale 0 is the no-effect control and ±100 the full control effect
Target sequence (Q13526 whole entry, looked up): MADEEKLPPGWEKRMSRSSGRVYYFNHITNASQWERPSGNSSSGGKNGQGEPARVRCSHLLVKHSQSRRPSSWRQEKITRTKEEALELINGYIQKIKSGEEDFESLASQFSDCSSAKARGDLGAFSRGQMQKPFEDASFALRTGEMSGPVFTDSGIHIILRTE
Active calls of the source: *; i = inactive; ? = inconclusive; . = no result shown; [ ] = remark or other dose. Unless noted, the call rests on the fitted dose curve; in most records, active means well fitted curve in the direction sought with a large enough effect; inconclusive means small, poorly fitted or top-dose-only effect, or another doubt; inactive means no such curve, though single readings can be large; an effect the other way counts as inactive or inconclusive.

SMILES | miR-21 reporter | GLP1R inv ag | PTHR1 agonist | HEK293 tox | GLP-1R agonist | Pin1 inh
CC1CCN(c2ccccc2NC(=S)NC(=O)c2cccs2)CC1 | -6% | ? | i | ? | 16% | ?
CC(=O)Nc1ccc(/C(C)=N/Nc2nc(Nc3cccc4ccccc34)nc(N3CCOCC3)n2)cc1 | 2% | 2.8µM* | i | -21% | 1% | 0%
CC(C)c1onc(C(=O)N2CCN(c3ccccc3)CC2)c1[N+](=O)[O-] | 1% | -8% | -7% | -7% | 13% | -4%
CCc1ccc(NC(=O)CCc2ccc(CC)o2)cc1 | -10% | 10µM* | -29% | -21% | -2% | 3%
CSc1ccc(/C=C/C(=O)c2ccc(NC(=O)Cc3ccccc3)cc2)cc1 | 18% | -13% | -11%[57.5 µM] | 51% | -1% | ?
CCCc1cc(C(=O)N2CCCC(Cc3cccc(Cl)c3)(C(=O)OCC)C2)n(C)n1 (stereo not given) | -7% | 11µM* | -27% | -10% | 6% | 1%
COC(=O)c1ccc(C(=O)N2CCCC(Nc3ccc(C(C)C)cc3)C2)cc1 (stereo not given) | -1% | -24% | -5% | -15% | 0% | 0%
Cc1ccc2nc(-c3ccc(N4CCOCC4)cc3)c(Nc3ccccc3C)n2c1 | 10% | ? | i | -20% | . | -1%
CCCC(=O)NC(c1ccc2c(c1)OCO2)c1cc(Cl)c2cccnc2c1O (stereo not given) | ? | 4µM* | -18% | -31% | -18% | -3%
c1ccc(COc2ccc(OCCCN3CCCCC3)cc2)cc1 | -39% | ? | i | -8% | 1% | -1%
COc1cc(SC)ccc1C(=O)N1CCn2c3c(c4cc(C)ccc42)CCCC31 (stereo not given) | 0% | 5% | -20% | 9% | . | -1%
C/C(CCc1oc2ccc(Br)cc2c1-c1ccc(C)o1)=N/O | -14% | 10µM* | i | 8% | 2% | 1%
Cc1ccc(NC(=O)N2CCc3c([nH]c4ccccc34)C2c2ccccc2F)c(Cl)c1 (stereo not given) | 22% | 10µM* | ? | -12% | . | 24%
CN(C)CCCN(C(=O)c1ccc2c(c1)CCCC2)c1nc2cc3c(cc2s1)OCO3 | -7% | 2µM* | -25% | ? | 9% | -10%
O=C1C2C3C=CC(O3)C2C(=O)N1Nc1ccccc1 (stereo not given) | . | 8.9µM* | i | -4% | 4% | -3%
Cc1ccc2nc(CN3CCN(S(=O)(=O)c4ccc(F)cc4)CC3)oc2c1 | -3% | -1% | -23% | 2% | . | -5%
O=C(c1cccc(F)c1)N1CCC(c2c[nH]c3ccccc23)(c2c[nH]c3ccccc23)CC1 | -1% | ? | -19% | 1% | . | 5%
Cc1cccc(N2C(=O)CC(Sc3nc(C)c4c(n3)CCCC4)C2=O)c1 (stereo not given) | -5% | -22% | -18%[57.5 µM] | 5µM* | 22% | 2%
CN1CCc2c(sc3c2C(=O)NC(c2ccco2)N3)C1 (stereo not given) | -9% | 0% | -20%[57.5 µM] | 67% | -7% | ?
Cc1ccc(-n2ncc3c(NCCCOC(C)C)ncnc32)c(C)c1 | -2% | 2.5µM* | -15%[57.5 µM] | 13% | 1% | -2%
CCCN1C(=O)c2ccccc2NC1c1ccc(OC)c(CSc2ccccn2)c1 (stereo not given) | 0% | 13µM* | i | 5% | 17% | 8%
CCCCN1CC(COCc2ccccc2)Oc2ccccc2S1(=O)=O (stereo not given) | . | 11µM* | -24% | 15% | 8% | 6%
Cc1ccccc1S(=O)(=O)Cc1ccc(C(=O)N2CCN(c3cccc(C)c3C)CC2)o1 | 28% | 4.5µM* | -29%[57.5 µM] | ? | -18% | 11%
COc1ccc(CCn2c3c(c(=O)[nH]c2=S)CN(c2ccccc2)CN3)cc1OC | . | . | . | . | . | 1%
O=C(c1ccco1)N1CCN(CCOCCOc2cccc3ccccc23)CC1 | -4% | 0% | i | -5% | 3% | 0%
SMILES | miR-21 reporter | GLP1R inv ag | PTHR1 agonist | HEK293 tox | GLP-1R agonist | Pin1 inh
COc1cc(-c2nnc(SCC(=O)Oc3ccccc3Cl)o2)cc(OC)c1OC | 0% | 4% | 0% | -8% | . | -8%
COc1ccccc1S(=O)(=O)Cc1ccc(C(=O)NCc2ccc(Cl)cc2)o1 | 8% | -5% | i | -15% | . | 10%
CCOc1ccccc1C(=O)Nc1ccc(S(=O)(=O)Nc2onc(C)c2C)cc1 | -24% | 59% | i | 1% | . | 0%
CC(C)(C)OC(=O)CC(=O)NNC(=O)c1cc2ccccc2[nH]1 | . | . | . | . | . | -7%
COc1ccc(S(=O)(=O)n2ccc(C(C)Oc3ccc(-c4ccccc4)c(F)c3)n2)cc1 (stereo not given) | 26% | 8.9µM* | -18% | 0% | 4% | -1%
Cc1[nH]c2ccccc2c1/C=N/NC(=S)NC(C)C | -21% | ? | -12% | ? | 15% | 40%
CSCCC1NC(=S)N(Cc2ccccc2)C1=O (stereo not given) | 1% | 10µM* | i | -23% | 19% | -2%
O=S(=O)(c1ccc2c(c1)OCCO2)N1CCN(S(=O)(=O)c2cccc(Cl)c2F)CC1 | . | . | . | . | . | 20%
Cc1ccc(NS(=O)(=O)c2ccc3c(ccn3C)c2)cc1C | . | . | . | . | . | 2%
CC1CCCCC1NC(=S)NC(=O)c1cccs1 (stereo not given) | -12% | 8.9µM* | -70% | ? | 6% | 10%
COc1cccc(C2c3c(ncn(-c4ccncc4)c3=N)Oc3ccc4ccccc4c32)c1 (stereo not given) | . | . | . | . | . | 8%
O=C(CNC(=O)C1CCCCC1)OCC(=O)c1ccc(-c2ccccc2)cc1 | . | . | . | . | . | 7%
Cn1c2ccccc2c(=O)c2ccc(C#CC3(O)CCCCC3)cc21 | -8% | 7.9µM* | -3% | 125% | -10% | 10%
CC(=O)Nc1csc2ccccc12 | -1% | -12% | i | 4% | -2% | 1%
CO/N=C(\Cn1ncc(N2CCCC2)c(Br)c1=O)c1ccc(Cl)cc1 | 0% | 11µM* | -1% | -18% | 13% | 1%
C/C(CCc1oc2ccc(Cl)cc2c1-c1ccc(C)o1)=N\O | -6% | ? | i | -4% | 1% | 9%
COc1ccc(C)cc1NC(=O)C1CCN(C(=O)c2ccc(C(C)(C)C)cc2)CC1 | -19% | 8.9µM* | -17% | -19% | 23% | 11%
